Laboratory results taken from publication PMC7862700, “An all-to-all approach to the identification of sequence-specific readers for epigenetic DNA modifications on cytosine”.

Experiments:
Assay in all cases: DAPPL (digital affinity profiling via proximity ligation, sequencing); 10 mM Tris-HCl pH 7.5, 50 mM NaCl, 1 mM DTT, 4% glycerol, room temperature, 30 min; GST-TFs on glutathione beads, 16-mer random dsDNA library, 0.1% formaldehyde crosslink after washing; high values mean tight binding
Details in all cases: protein: recombinant; tags: N-terminal GST; dsDNA, one strand shown
FLI1 = target: T1, FLI1 (Homo sapiens, UniProt Q01543 1-452)
T1 sequence: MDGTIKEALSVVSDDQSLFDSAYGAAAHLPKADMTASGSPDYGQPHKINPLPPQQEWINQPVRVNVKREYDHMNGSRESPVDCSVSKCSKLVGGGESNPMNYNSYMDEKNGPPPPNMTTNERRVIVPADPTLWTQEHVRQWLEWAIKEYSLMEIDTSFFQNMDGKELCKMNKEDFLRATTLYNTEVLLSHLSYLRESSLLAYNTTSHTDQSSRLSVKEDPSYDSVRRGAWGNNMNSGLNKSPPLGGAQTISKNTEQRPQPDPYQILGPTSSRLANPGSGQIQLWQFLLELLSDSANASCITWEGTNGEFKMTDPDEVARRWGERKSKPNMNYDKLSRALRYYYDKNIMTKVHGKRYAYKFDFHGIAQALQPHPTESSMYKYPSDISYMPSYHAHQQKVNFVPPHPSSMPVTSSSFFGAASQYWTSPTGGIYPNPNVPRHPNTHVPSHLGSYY
Outline: (§1)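 The binding signal reported is, for every hexamer, its read frequency for a factor over its read frequency for the tag-only sample. Reads came from pools of yeast-expressed, GST-fused human transcription factors on glutathione beads, barcoded with DNA and mixed with that sample, which were incubated with 200 nmole of a random double-stranded 16-mer DNA library in Tris/NaCl/DTT/glycerol buffer at room temperature for 30 min. After washing, the pools were crosslinked with 0.1% formaldehyde, proximity-ligated with BsaI/T4 ligase for 1 h at 37 °C, PCR-amplified and sequenced on an Illumina NextSeq500.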

ELK1 = target: T2, ELK1 (Homo sapiens, UniProt P19419 1-428)
T2 sequence: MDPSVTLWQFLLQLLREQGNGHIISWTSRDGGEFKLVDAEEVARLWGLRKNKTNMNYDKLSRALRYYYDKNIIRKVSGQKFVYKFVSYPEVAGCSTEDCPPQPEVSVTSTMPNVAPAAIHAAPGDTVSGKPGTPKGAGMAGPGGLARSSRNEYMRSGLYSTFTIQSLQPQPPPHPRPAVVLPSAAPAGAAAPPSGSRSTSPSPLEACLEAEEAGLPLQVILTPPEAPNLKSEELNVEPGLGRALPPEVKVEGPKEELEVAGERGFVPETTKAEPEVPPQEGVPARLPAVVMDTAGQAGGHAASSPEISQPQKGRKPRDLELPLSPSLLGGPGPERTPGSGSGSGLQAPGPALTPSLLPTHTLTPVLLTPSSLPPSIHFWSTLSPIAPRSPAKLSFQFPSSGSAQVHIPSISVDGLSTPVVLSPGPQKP
Outline: as §1

GABPA = target: T3, GABPA (Homo sapiens, UniProt Q06546 1-454)
T3 sequence: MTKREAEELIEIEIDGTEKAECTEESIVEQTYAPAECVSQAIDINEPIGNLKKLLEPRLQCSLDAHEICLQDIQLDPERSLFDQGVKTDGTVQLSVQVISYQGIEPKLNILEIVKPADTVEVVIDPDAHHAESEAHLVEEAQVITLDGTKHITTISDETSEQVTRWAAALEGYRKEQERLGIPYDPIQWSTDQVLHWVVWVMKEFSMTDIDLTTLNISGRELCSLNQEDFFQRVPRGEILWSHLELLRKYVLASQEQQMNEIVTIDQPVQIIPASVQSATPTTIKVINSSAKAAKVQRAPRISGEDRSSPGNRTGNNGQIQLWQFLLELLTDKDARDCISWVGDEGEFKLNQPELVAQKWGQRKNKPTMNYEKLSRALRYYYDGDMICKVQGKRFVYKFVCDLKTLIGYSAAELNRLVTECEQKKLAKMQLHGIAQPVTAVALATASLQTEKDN
Outline: as §1

ERG = target: T4, ERG (Homo sapiens, UniProt P11308 1-479)
T4 sequence: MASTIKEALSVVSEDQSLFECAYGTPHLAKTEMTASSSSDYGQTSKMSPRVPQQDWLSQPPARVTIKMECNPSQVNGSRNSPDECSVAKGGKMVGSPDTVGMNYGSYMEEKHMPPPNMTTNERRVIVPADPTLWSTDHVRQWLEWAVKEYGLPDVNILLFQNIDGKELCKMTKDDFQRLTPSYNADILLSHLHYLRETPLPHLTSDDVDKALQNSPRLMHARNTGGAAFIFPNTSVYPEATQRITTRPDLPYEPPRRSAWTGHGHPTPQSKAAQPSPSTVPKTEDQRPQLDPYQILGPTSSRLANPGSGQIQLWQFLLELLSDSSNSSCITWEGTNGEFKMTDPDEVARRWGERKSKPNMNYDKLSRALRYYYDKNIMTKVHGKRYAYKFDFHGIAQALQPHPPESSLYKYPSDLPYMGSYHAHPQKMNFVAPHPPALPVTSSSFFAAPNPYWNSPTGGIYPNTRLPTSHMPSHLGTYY
Outline: as §1

ELF1 = ELF1 (Homo sapiens, UniProt P32519 1-619)
Sequence of ELF1 (P32519 whole entry): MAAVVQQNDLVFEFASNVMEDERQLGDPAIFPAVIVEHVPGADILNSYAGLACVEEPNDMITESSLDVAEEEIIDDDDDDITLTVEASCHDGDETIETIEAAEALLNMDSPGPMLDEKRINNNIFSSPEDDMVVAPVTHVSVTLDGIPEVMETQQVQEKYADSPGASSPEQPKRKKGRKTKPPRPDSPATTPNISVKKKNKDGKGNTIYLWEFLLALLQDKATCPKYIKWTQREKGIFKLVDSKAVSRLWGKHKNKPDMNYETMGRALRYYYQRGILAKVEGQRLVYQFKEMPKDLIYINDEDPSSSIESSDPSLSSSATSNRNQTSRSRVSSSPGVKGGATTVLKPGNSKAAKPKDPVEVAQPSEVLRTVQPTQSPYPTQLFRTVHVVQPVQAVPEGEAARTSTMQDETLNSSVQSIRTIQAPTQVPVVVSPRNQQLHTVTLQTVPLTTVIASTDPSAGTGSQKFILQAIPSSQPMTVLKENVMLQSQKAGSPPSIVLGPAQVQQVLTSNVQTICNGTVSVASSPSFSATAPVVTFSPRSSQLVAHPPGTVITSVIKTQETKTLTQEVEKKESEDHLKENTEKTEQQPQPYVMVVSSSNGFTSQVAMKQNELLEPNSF
Outline: as §1

EHF = target: T5, EHF (Homo sapiens, UniProt Q9NZC4 1-300)
T5 sequence: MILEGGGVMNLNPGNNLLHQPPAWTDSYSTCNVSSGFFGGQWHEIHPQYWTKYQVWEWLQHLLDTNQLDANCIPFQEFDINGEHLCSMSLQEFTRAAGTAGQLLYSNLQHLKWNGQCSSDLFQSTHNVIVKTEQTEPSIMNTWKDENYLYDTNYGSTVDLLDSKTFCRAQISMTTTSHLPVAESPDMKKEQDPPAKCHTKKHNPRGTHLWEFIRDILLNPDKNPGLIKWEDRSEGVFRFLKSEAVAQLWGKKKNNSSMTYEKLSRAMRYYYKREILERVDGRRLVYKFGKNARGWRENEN
Outline: as §1

SPI1 = SPI1 (Homo sapiens, UniProt P17947 1-270)
Outline: as §1

SPIB = SPIB (Homo sapiens, UniProt Q01892 1-262)
Sequence of SPIB (Q01892 whole entry): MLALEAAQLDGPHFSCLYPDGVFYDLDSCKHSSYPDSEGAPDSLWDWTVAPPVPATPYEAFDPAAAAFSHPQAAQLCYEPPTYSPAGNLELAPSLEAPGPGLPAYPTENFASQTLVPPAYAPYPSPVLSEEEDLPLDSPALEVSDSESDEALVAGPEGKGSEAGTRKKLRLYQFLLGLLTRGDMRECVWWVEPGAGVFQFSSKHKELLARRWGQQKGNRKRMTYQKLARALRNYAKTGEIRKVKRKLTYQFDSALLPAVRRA
Outline: as §1

ELK3 = target: T6, ELK3 (Homo sapiens, UniProt P41970 1-407)
T6 sequence: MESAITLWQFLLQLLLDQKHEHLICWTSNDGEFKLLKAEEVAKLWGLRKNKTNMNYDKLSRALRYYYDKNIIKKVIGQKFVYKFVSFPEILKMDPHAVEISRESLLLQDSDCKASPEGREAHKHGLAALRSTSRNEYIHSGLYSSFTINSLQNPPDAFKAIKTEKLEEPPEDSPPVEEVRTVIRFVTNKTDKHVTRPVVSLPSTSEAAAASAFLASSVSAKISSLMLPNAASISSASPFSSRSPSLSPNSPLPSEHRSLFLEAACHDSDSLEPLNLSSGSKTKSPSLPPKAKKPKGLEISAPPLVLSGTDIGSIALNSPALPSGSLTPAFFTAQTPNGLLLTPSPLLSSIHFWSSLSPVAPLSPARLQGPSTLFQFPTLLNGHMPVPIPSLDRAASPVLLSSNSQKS
Outline: as §1

Sequence | binding signal (FLI1) | binding signal (ELK1) | binding signal (GABPA) | binding signal (ERG) | binding signal (ELF1) | binding signal (EHF) | binding signal (SPI1) | binding signal (SPIB) | binding signal (ELK3)
CTACGG | 1.19 fold enrichment (6-mer frequency, TF over GST control) | 1.27 fold enrichment (6-mer frequency, TF over GST control) | 1.22 fold enrichment (6-mer frequency, TF over GST control) | 1.21 fold enrichment (6-mer frequency, TF over GST control) | 1.29 fold enrichment (6-mer frequency, TF over GST control) | 1.31 fold enrichment (6-mer frequency, TF over GST control) | 1.24 fold enrichment (6-mer frequency, TF over GST control) | 1.28 fold enrichment (6-mer frequency, TF over GST control) | 1.24 fold enrichment (6-mer frequency, TF over GST control)
TATACA | 1.32 fold enrichment (6-mer frequency, TF over GST control) | 1.29 fold enrichment (6-mer frequency, TF over GST control) | 1.42 fold enrichment (6-mer frequency, TF over GST control) | 1.39 fold enrichment (6-mer frequency, TF over GST control) | 1.27 fold enrichment (6-mer frequency, TF over GST control) | 1.35 fold enrichment (6-mer frequency, TF over GST control) | 1.32 fold enrichment (6-mer frequency, TF over GST control) | 1.22 fold enrichment (6-mer frequency, TF over GST control) | 1.47 fold enrichment (6-mer frequency, TF over GST control)
CTGAAT | 1.23 fold enrichment (6-mer frequency, TF over GST control) | 1.37 fold enrichment (6-mer frequency, TF over GST control) | 1.36 fold enrichment (6-mer frequency, TF over GST control) | 1.36 fold enrichment (6-mer frequency, TF over GST control) | 1.31 fold enrichment (6-mer frequency, TF over GST control) | 1.31 fold enrichment (6-mer frequency, TF over GST control) | 1.36 fold enrichment (6-mer frequency, TF over GST control) | 1.26 fold enrichment (6-mer frequency, TF over GST control) | 1.23 fold enrichment (6-mer frequency, TF over GST control)
TTCTCA | 1.36 fold enrichment (6-mer frequency, TF over GST control) | 1.31 fold enrichment (6-mer frequency, TF over GST control) | 1.33 fold enrichment (6-mer frequency, TF over GST control) | 1.26 fold enrichment (6-mer frequency, TF over GST control) | 1.29 fold enrichment (6-mer frequency, TF over GST control) | 1.19 fold enrichment (6-mer frequency, TF over GST control) | 1.32 fold enrichment (6-mer frequency, TF over GST control) | 1.31 fold enrichment (6-mer frequency, TF over GST control) | 1.27 fold enrichment (6-mer frequency, TF over GST control)
TATCTT | 1.46 fold enrichment (6-mer frequency, TF over GST control) | 1.31 fold enrichment (6-mer frequency, TF over GST control) | 1.38 fold enrichment (6-mer frequency, TF over GST control) | 1.26 fold enrichment (6-mer frequency, TF over GST control) | 1.36 fold enrichment (6-mer frequency, TF over GST control) | 1.3 fold enrichment (6-mer frequency, TF over GST control) | 1.3 fold enrichment (6-mer frequency, TF over GST control) | 1.28 fold enrichment (6-mer frequency, TF over GST control) | 1.24 fold enrichment (6-mer frequency, TF over GST control)
CCTTCT | 1.62 fold enrichment (6-mer frequency, TF over GST control) | 1.42 fold enrichment (6-mer frequency, TF over GST control) | 1.6 fold enrichment (6-mer frequency, TF over GST control) | 1.54 fold enrichment (6-mer frequency, TF over GST control) | 1.63 fold enrichment (6-mer frequency, TF over GST control) | 1.67 fold enrichment (6-mer frequency, TF over GST control) | 1.67 fold enrichment (6-mer frequency, TF over GST control) | 1.56 fold enrichment (6-mer frequency, TF over GST control) | 1.79 fold enrichment (6-mer frequency, TF over GST control)
GAATGT | 1.14 fold enrichment (6-mer frequency, TF over GST control) | 1.11 fold enrichment (6-mer frequency, TF over GST control) | 1.12 fold enrichment (6-mer frequency, TF over GST control) | 1.08 fold enrichment (6-mer frequency, TF over GST control) | 1.03 fold enrichment (6-mer frequency, TF over GST control) | 1.13 fold enrichment (6-mer frequency, TF over GST control) | 1.07 fold enrichment (6-mer frequency, TF over GST control) | 1.12 fold enrichment (6-mer frequency, TF over GST control) | 1.06 fold enrichment (6-mer frequency, TF over GST control)
